# Test results: PubChem BioAssay
# Several values for one entry are separate records, joined by “and”; a condition that tells them apart may be missing. Equal values may be shown once. Where a structure was tested more than once in an assay, its records may differ in their call. Activity calls are given as the source filed them.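 The calls were made as follows, unless noted: active = normalized viability below 100% at a tested concentration; inactive = the rest.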
# Key:
# [1] = test system: Aerobactin synthetase IucA (Klebsiella pneumoniae); assay: inhibition of K. pneumoniae IucA enzyme – biochemical, Tocris library, absorbance (AID 1345561; call rule not given here;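 also: 100% = enzyme without compound and 0% = no enzyme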); conditions: purified IucA enzyme assay, absorbance (OD) read-out; stronger effect = lower value;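 tested at 8 µM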
# [2] = viability loss with induced miR-34 in A549 – imaging, A549 dox-inducible miR-34, nuclei and caspase counts, primary screen (AID 1347080;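 active = compounds whose cell count with miR-34 switched on is under 0.7 times the count with it off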); conditions: A549 miR-34 inducible, Hoechst nuclei count, 48 h
# [3] = compounds altering HSF1 focus formation in cells – imaging, Selleck Cancer Library (AID 1347162; in the data active = plate-normalised HSF1 focus index below about 0.46); conditions: human cells, HSF1 nuclear foci imaging, at 10 µM; SSMD: measured here: HSF1 foci SSMD mean; cell count: measured here: cell number; plate-normalised HSF1 focus index: stronger effect = lower value
# [4] = galactose survival enhancers in mitochondrial complex I cybrids – cell-based, galactose medium, ATP luminescence, primary screen (AID 1645843;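 active = z-score of at least 1.8 in each of two replicates, scored against plate mean and spread of sample wells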;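 also: positive z means more ATP and so rescue of galactose-driven cybrid death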); conditions: complex I mutant cybrid cells, 72 h, stronger effect = higher value
# [5] = compounds altering circadian rhythm period length – cell-based, LOPAC library, luminescence reporter (AID 2774; call rule not given here;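 also: values are relative to mean of DMSO wells on each plate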); conditions: circadian reporter cells, at 7 µM, actives lie on both sides
# [6] = P. berghei load reduction in hepatocytes – cell-based, HepG2, luciferase luminescence, HepG2 viability, primary screen (AID 624349; in the data active = parasite load remaining mostly below about 12%, no sharp cut-off; inactive = mostly above about 10%;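 also: 100% = mean of DMSO negative control wells on the same plate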); conditions: P. berghei liver stage in HepG2, luciferase luminescence, concentration not given here; parasite load remaining: stronger effect = lower value; viability: measured here: HepG2 viability without parasites
# [7] = test system: Hepatitis C virus NS3 helicase; assay: blockers of NS3h binding to ssDNA – biochemical, fluorescence polarization, LOPAC1280 library, primary screen (AID 687035; in the data active = inhibition above about 37%); conditions: Purified HCV NS3 helicase, Cy5-dT15 ssDNA binding fluorescence polarization; stronger effect = higher value; concentration not given here
# [8] = compounds altering Cy5-DNA-NS3h complex signal – biochemical, LOPAC1280, artefact control for HCV NS3 helicase inhibitor project (AID 687037; call rule not given here); conditions: Cy5-DNA-NS3h complex fluorescence interference counterscreen
# [9] = blockers of cellular phospholipid synthesis – cell-based, LOPAC library, screen 4, primary screen (AID 1347384; call rule not given here); conditions: animal cells, phospholipid biosynthesis inhibition screen; at 10 µM
# [10] = MELAS cybrid and Rieske KO viability enhancers – cell-based, MELAS cybrids, Rieske KO mouse fibroblasts, CellTiter-Glo, primary screen (AID 1508586;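 active = mean z-score across replicates of 1.96 or higher in either the MELAS or the Rieske mutant cell line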;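 also: z relative to plate mean and SD of compound and empty wells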); conditions: low glucose
# [11] = compounds altering viability of human ES cells (AID 493140; call rule not given here;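 also: cells exposed to compounds for four days before counting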); conditions: human embryonic stem cell survival screen; stronger effect = higher value
# [12] = chitosan synthesis blockers in C. neoformans – flow cytometry, Cibacron Brilliant Red staining (AID 1347148; call rule not given here;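 also: compound exposure lasted three days at 37 degrees C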); conditions: Cryptococcus neoformans chitosan, stronger effect = lower value; at 10 µM unless noted
# [13] = drug combination growth inhibition, ovarian cancer – cell-based, oncology-focused library, rucaparib conditional, profiling panel (AID 1508598); conditions: patient-derived ovarian cancer cells, CellTiter-Glo viability, 144 h, stronger effect = lower value
# [14] = stronger effect = lower value, cell number ratio, induced over uninduced
# [15] = measured here: relative caspase fold change +Dox/-Dox
# [16] = measured here: total cells with miR-34 induction, stronger effect = lower value
# [17] = measured here: total cells without miR-34 induction
smiles,measurement,setting,value
COc1ccc(-c2oc3cc(OC)ccc3c2C(=O)c2ccc(C#N)cc2)cc1,remaining activity,[1],104% (inactive)
same,fold change,[2]; [14],0.933 (inactive)
same,fold change,[2]; [15],1.26
same,cell count,[2]; [16],7250
same,cell count,[2]; [17],7780
same,SSMD,[3],3.38
same,cell count,[3],6920
same,plate-normalised HSF1 focus index,[3],1.2 (inactive)
same,z-score,[4],0.755 (inactive)
CC(C)N(CCC(=O)c1ccc2ccccc2c1)Cc1ccccc1,period change,[5],0 h (inactive)
same,parasite load remaining,[6],28.5% (inactive)
same,viability,[6],88.8%
same,inhibition,[7],-3% (inactive)
same,fluorescence ratio (interference),[8],0.9 (inactive)
same,remaining activity,[1],113% (inactive)
same,fold change,[2]; [14],1.13 (inactive) and 0.795 (inactive) and 0.953 (inactive)
same,fold change,[2]; [15],1 and 0.533 and 0.643
same,cell count,[2]; [16],10100 and 6810 and 7420
same,cell count,[2]; [17],8940 and 8570 and 7790
same,outcome,[9],inactive
same,z-score,"[10]; MELAS cybrid survival, CellTiter-Glo 48 h, stronger effect = higher value",-0.331 (inactive)
same,z-score,"[10]; Rieske KO mouse fibroblast survival, CellTiter-Glo 72 h",-0.0503
same,z-score,[4],-1.29 (inactive) and -0.82 (inactive)
Cc1ccc(S(=O)(=O)/C=C/C#N)cc1,survival,[11],9.17 (inactive)
same,parasite load remaining,[6],28.8% (inactive)
same,viability,[6],155%
same,inhibition,[7],0% (inactive)
same,fluorescence ratio (interference),[8],1 (inactive)
same,remaining activity,[1],118% (inactive)
same,fold change,[2]; [14],1.22 (inactive) and 0.866 (inactive) and 0.568 (active)
same,fold change,[2]; [15],0.97 and 2.14 and 4.02
same,cell count,[2]; [16],1120 and 1020 and 904
same,cell count,[2]; [17],923 and 1180 and 1590
same,fold fluorescence,[12],8.49 [at 241.3 µM] (inactive)
same,SSMD,[3],-10.4
same,cell count,[3],6840
same,plate-normalised HSF1 focus index,[3],0.628 (inactive)
same,outcome,[9],inactive
same,viability,"[13]; at 0.000305 µM, OCI-C5x cells, with rucaparib 10 µM, 100% = cells with rucaparib alone",105% (inactive)
same,viability,"[13]; at 0.000305 µM, OCI-C5x cells, without rucaparib",97.6% (active)
same,viability,"[13]; at 0.000305 µM, OCI-P5x cells, with rucaparib 20 µM, 100% = cells with rucaparib alone",97.8% (active)
same,viability,"[13]; at 0.000305 µM, OCI-P5x cells, without rucaparib",102% (inactive)
same,viability,"[13]; at 0.00122 µM, OCI-C5x cells, with rucaparib 10 µM, 100% = cells with rucaparib alone",116% (inactive)
same,viability,"[13]; at 0.00122 µM, OCI-C5x cells, without rucaparib",111% (inactive)
same,viability,"[13]; at 0.00122 µM, OCI-P5x cells, with rucaparib 20 µM, 100% = cells with rucaparib alone",98.6% (active)
same,viability,"[13]; at 0.00122 µM, OCI-P5x cells, without rucaparib",106% (inactive)
same,viability,"[13]; at 0.00488 µM, OCI-C5x cells, with rucaparib 10 µM, 100% = cells with rucaparib alone",116% (inactive)
same,viability,"[13]; at 0.00488 µM, OCI-C5x cells, without rucaparib",123% (inactive)
same,viability,"[13]; at 0.00488 µM, OCI-P5x cells, with rucaparib 20 µM, 100% = cells with rucaparib alone",94.4% (active)
same,viability,"[13]; at 0.00488 µM, OCI-P5x cells, without rucaparib",105% (inactive)
same,viability,"[13]; at 0.0195 µM, OCI-C5x cells, with rucaparib 10 µM, 100% = cells with rucaparib alone",115% (inactive)
same,viability,"[13]; at 0.0195 µM, OCI-C5x cells, without rucaparib",117% (inactive)
same,viability,"[13]; at 0.0195 µM, OCI-P5x cells, with rucaparib 20 µM, 100% = cells with rucaparib alone",95.6% (active)
same,viability,"[13]; at 0.0195 µM, OCI-P5x cells, without rucaparib",106% (inactive)
same,viability,"[13]; at 0.0781 µM, OCI-C5x cells, with rucaparib 10 µM, 100% = cells with rucaparib alone",115% (inactive)
same,viability,"[13]; at 0.0781 µM, OCI-C5x cells, without rucaparib",109% (inactive)
same,viability,"[13]; at 0.0781 µM, OCI-P5x cells, with rucaparib 20 µM, 100% = cells with rucaparib alone",86.5% (active)
same,viability,"[13]; at 0.0781 µM, OCI-P5x cells, without rucaparib",102% (inactive)
same,viability,"[13]; at 0.313 µM, OCI-C5x cells, with rucaparib 10 µM, 100% = cells with rucaparib alone",115% (inactive)
same,viability,"[13]; at 0.313 µM, OCI-C5x cells, without rucaparib",116% (inactive)
same,viability,"[13]; at 0.313 µM, OCI-P5x cells, with rucaparib 20 µM, 100% = cells with rucaparib alone",90.2% (active)
same,viability,"[13]; at 0.313 µM, OCI-P5x cells, without rucaparib",94.8% (active)
same,viability,"[13]; at 1.25 µM, OCI-C5x cells, with rucaparib 10 µM, 100% = cells with rucaparib alone",122% (inactive)
same,viability,"[13]; at 1.25 µM, OCI-C5x cells, without rucaparib",112% (inactive)
same,viability,"[13]; at 1.25 µM, OCI-P5x cells, with rucaparib 20 µM, 100% = cells with rucaparib alone",83.8% (active)
same,viability,"[13]; at 1.25 µM, OCI-P5x cells, without rucaparib",81.1% (active)
same,viability,"[13]; at 5 µM, OCI-C5x cells, with rucaparib 10 µM, 100% = cells with rucaparib alone",3.86% (active)
same,viability,"[13]; at 5 µM, OCI-C5x cells, without rucaparib",4.91% (active)
same,viability,"[13]; at 5 µM, OCI-P5x cells, with rucaparib 20 µM, 100% = cells with rucaparib alone",26.6% (active)
same,viability,"[13]; at 5 µM, OCI-P5x cells, without rucaparib",2.37% (active)
same,z-score,[4],-1.38 (inactive) and -1.04 (inactive)
N#CC(=C(/N)Sc1ccccc1N)/C(C#N)=C(\N)Sc1ccccc1N,survival,[11],104 (inactive)
same,remaining activity,[1],92.9% (inactive)
same,fold fluorescence,[12],5.14 [at 131.4 µM] (inactive)
same,z-score,[4],-0.875 (inactive)
